Reference: PubChem BioAssay (EPA / NIEHS)
Calls of active or inactive are those of the source. The calls were made as follows: active = hit-call score of the fitted dose curve at least 0.9, where 1 is the maximum; inactive = score below 0.9.

How the values were obtained:
[1] = ATG_E_Box_CIS: Attagene CIS-FACTORIAL HepG2 Assay for human Enhancer Box (E-box) (AID 2282936); settings: HepG2 E-box cis-reporter transcription, actives raise or lower the signal
Procedure, shortened: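 Fluorescent reporter fragments separated by capillary electrophoresis gave the signal; mRNA came from HepG2 cells transfected with cis-element reporters and treated 24 h. Curves fitted bidirectionally relative to DMSO controls.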

[2] = ATG_M_61_CIS: Attagene CIS-FACTORIAL HepG2 Assay for M61 Transcription Factor (Internal Marker) (AID 2282937); settings: HepG2 Attagene CIS-FACTORIAL M61 internal marker reporter; actives raise or lower the signal
Procedure, shortened: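 Human liver HepG2, transient MRTU transfection (cis promoter elements), 24 h compound. Total RNA → oligo(dT) RT → PCR → FAM label → HpaI → CE. Internal background marker; bidirectional fitting, DMSO = baseline.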

[3] = ATG_EGR_CIS: Attagene CIS-FACTORIAL HepG2 Assay for human Early Growth Response 1 (EGR1) (AID 2282938); settings: HepG2 Attagene CIS-FACTORIAL EGR reporter mRNA; actives raise or lower the signal
Procedure, shortened: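 Transient transfection of human HepG2 with multiple cis-regulated reporter units, chemical exposure 24 h, total RNA isolated. Reverse transcription, PCR, fluorescent labelling and capillary electrophoresis quantify reporter transcripts; activity fitted bidirectionally against DMSO.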

[4] = ATG_M_19_CIS: Attagene CIS-FACTORIAL HepG2 Assay for M19 Transcription Factor (Internal Marker) (AID 2282939); settings: HepG2 Attagene CIS-FACTORIAL M19 internal marker reporter; actives raise or lower the signal
Procedure, shortened: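 Signals come from fluorescence of labelled reporter-specific PCR fragments resolved by capillary electrophoresis, following 24 h treatment of HepG2 cells transfected with cis-promoter reporter units; activity was fitted in both directions relative to DMSO.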

[5] = ATG_Ets_CIS: Attagene CIS-FACTORIAL HepG2 Assay for human Erythroblast Transformation Specific (ETS) (AID 2282941); settings: HepG2 ETS cis-reporter transcription, actives raise or lower the signal
Procedure, shortened: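 Multiplexed reporter transcript profiling: HepG2, 24 h treatment, total RNA to cDNA, PCR, 6-FAM labelling, HpaI cut, capillary electrophoresis. Gain- or loss-of-signal fitted against DMSO.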

[6] = molecular target: Hepatocyte nuclear factor 3-beta (Homo sapiens) (UniProt Q9Y261); assay: ATG_FoxA2_CIS: Attagene CIS-FACTORIAL HepG2 Assay for human Forkhead box A2 (FOXA2) (AID 2282942); settings: HepG2 cis-reporter transcription factor activity, 24 h; actives raise or lower the signal
Procedure, shortened: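 Transient MRTU transfection of HepG2 liver cells; 24 h treatment; total RNA → oligo(dT) RT → PCR → FAM primer extension → HpaI cut → CE. Bidirectional fit vs DMSO.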

[7] = ATG_FoxO_CIS: Attagene CIS-FACTORIAL HepG2 Assay for human Forkhead box O (FoxO) (AID 2282943); settings: HepG2 Attagene cis-reporter, FoxO element, mRNA; actives raise or lower the signal
Procedure, shortened: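 Endogenous transcription factor activity read from multiplexed cis-promoter reporter transcripts in transiently transfected HepG2, 24 h after dosing. Reporter RNA measured via RT-PCR plus capillary electrophoresis of FAM-labeled products; gain or loss relative to DMSO.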

[8] = ATG_GATA_CIS: Attagene CIS-FACTORIAL HepG2 Assay for human GATA Binding Protein (AID 2282944); settings: HepG2 GATA cis-element reporter, Attagene multiplex mRNA; actives raise or lower the signal
Procedure, shortened: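 After transfecting HepG2 cells with multiple cis-regulated reporter units, chemicals are dosed for 24 h; isolated RNA undergoes RT-PCR and fluorescent labeling before capillary electrophoresis, with activity expressed against DMSO.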

[9] = ATG_GLI_CIS: Attagene CIS-FACTORIAL HepG2 Assay for human Zinc Finger Protein GLI1 (AID 2282945); settings: HepG2, Attagene cis-factorial reporter mRNA, GLI element; actives raise or lower the signal
Procedure, shortened: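 Bidirectional curve fits relative to DMSO, using reporter mRNA levels from RT-PCR plus capillary electrophoresis. Cells were HepG2 transiently carrying cis-regulated reporter constructs, harvested 24 h after dosing.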

[10] = molecular target: Bile acid receptor (Homo sapiens) (UniProt Q96RI1); assay: ATG_IR1_CIS: Attagene CIS-FACTORIAL HepG2 Assay for human Nuclear Receptor Subfamily 1 Group H Member 4 (NR1H4), IR1 submotif (AID 2282946); settings: IR1 reporter transcription, actives raise or lower the signal
Procedure, shortened: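 HepG2 cells transiently transfected with multiplexed cis-element reporter units read endogenous transcription factor activity. After 24 h compound exposure, reporter mRNA was quantified by RT-PCR, fluorescent labelling, HpaI digestion and capillary electrophoresis; bidirectional fitting versus DMSO baseline.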

[11] = ATG_GRE_CIS: Attagene CIS-FACTORIAL HepG2 Assay for human Glucocorticoid Response Elements (GRE) (AID 2282947); settings: HepG2 GRE cis-reporter, Attagene multiplex mRNA; actives raise or lower the signal
Procedure, shortened: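 Multiplexed cis-reporter mRNA induction, HepG2, 24 h post-dose. RT-PCR, FAM-labelled, HpaI-digested amplicons by CE. Bidirectional fit vs DMSO.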

[12] = ATG_ISRE_CIS: Attagene CIS-FACTORIAL HepG2 Assay for human Interferon Regulatory Factor 1 (IRF1) binding to an Interferon-Stimulated Response Element (ISRE) (AID 2282948); settings: HepG2 ISRE cis-reporter (Attagene), mRNA transcription readout; actives raise or lower the signal
Procedure, shortened: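 Signal reflects induction or loss of ISRE-linked reporter mRNA in transiently transfected HepG2 cells after a 24 h treatment, detected by fluorescent RT-PCR fragments on capillary electrophoresis and normalised to DMSO.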

[13] = ATG_M_32_CIS: Attagene CIS-FACTORIAL HepG2 Assay for M32 Transcription Factor (Internal Marker) (AID 2282949); settings: HepG2 Attagene cis-factorial M32 reporter, mRNA; actives raise or lower the signal;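 also: background control marker of the multiplexed CIS panel rather than a real target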
Procedure, shortened: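 Using DMSO as baseline, bidirectional curve fits were applied to reporter mRNA signals. These came from transiently transfected HepG2 cells exposed for 24 h, with RNA analysed by RT-PCR, FAM primer extension, HpaI digestion and CE.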

[14] = ATG_M_06_CIS: Attagene CIS-FACTORIAL HepG2 Assay for M06 Transcription Factor (Internal Marker) (AID 2282950); settings: HepG2 Attagene CIS-FACTORIAL M06 internal marker reporter; actives raise or lower the signal
Procedure, shortened: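 HepG2 liver cells, 24 h exposure. Reporter transcripts from transfected cis-element constructs quantified by RT-PCR/capillary electrophoresis fluorescence. Bidirectional curve fit against DMSO.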

[15] = molecular target: Hypoxia-inducible factor 1-alpha (Homo sapiens) (UniProt Q16665); assay: ATG_HIF1a_CIS: Attagene CIS-FACTORIAL HepG2 Assay for human Hypoxia Inducible Factor 1 (HIF1A) (AID 2282951); settings: HepG2 Attagene cis-factorial HIF1a reporter transcription; actives raise or lower the signal
Procedure, shortened: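 Transient MRTU transfection of human HepG2 liver cells, 24 h compound treatment, then total RNA isolation, oligo(dT) reverse transcription, PCR amplification, fluorescent labelling and capillary electrophoresis of reporter fragments. Gain or loss relative to DMSO.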

[16] = molecular target: Hepatocyte nuclear factor 6 (Homo sapiens) (UniProt Q9UBC0); assay: ATG_HNF6_CIS: Attagene CIS-FACTORIAL HepG2 Assay for human Hepatocyte Nuclear Factor 6 (HNF6) (AID 2282952); settings: HepG2 Attagene cis-factorial HNF6 reporter transcription; actives raise or lower the signal
Procedure, shortened: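 First, HepG2 cells were transfected with the multiplexed cis reporter library and dosed with chemical for 24 h. Next, RNA was reverse-transcribed, PCR-amplified and fluorescently labelled. Finally, HpaI-digested fragments were read by capillary electrophoresis.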

[17] = molecular target: Heat shock factor protein 1 (Homo sapiens) (UniProt Q00613); assay: ATG_HSE_CIS: Attagene CIS-FACTORIAL HepG2 Assay for human Heat Shock Transcription Factor 1 (HSE) (AID 2282953); settings: HepG2 HSE cis-reporter, Attagene RNA transcription; actives raise or lower the signal
Procedure, shortened: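 Endogenous transcription factor activity captured via cis-promoter reporter units transfected into HepG2; treatment lasted 24 h. Fluorescence intensity of reporter fragments analysed with bidirectional curve fitting, DMSO baseline.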

[18] = ATG_MRE_CIS: Attagene CIS-FACTORIAL HepG2 Assay for human Metal Responsive Element (MRE) (AID 2282954); settings: HepG2 MRE cis-reporter transcription, Attagene multiplex; actives raise or lower the signal
Procedure, shortened: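 Multiplexed cis-reporter assay in human HepG2 liver cells, 24 h incubation with test chemical. Reporter transcripts measured by RT-PCR and capillary electrophoresis; values from bidirectional curve fitting versus DMSO.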

[19] = ATG_PBREM_CIS: Attagene CIS-FACTORIAL HepG2 Assay for human Phenobarbital-responsive Enhancer Module (PBREM) (AID 2282955); settings: HepG2 PBREM cis-reporter, Attagene multiplexed transcription; actives raise or lower the signal
Procedure, shortened: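 Endogenous transcription factors in human liver HepG2 cells drive a PBREM cis-element reporter, whose transcript level after 24 h treatment is quantified by RT-PCR with capillary electrophoresis; activity fitted in both directions against DMSO.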

Measured: AC50

Heat shock factor protein 1 (Homo sapiens), sequence (Q00613 whole entry, looked up, the tested form may be a part): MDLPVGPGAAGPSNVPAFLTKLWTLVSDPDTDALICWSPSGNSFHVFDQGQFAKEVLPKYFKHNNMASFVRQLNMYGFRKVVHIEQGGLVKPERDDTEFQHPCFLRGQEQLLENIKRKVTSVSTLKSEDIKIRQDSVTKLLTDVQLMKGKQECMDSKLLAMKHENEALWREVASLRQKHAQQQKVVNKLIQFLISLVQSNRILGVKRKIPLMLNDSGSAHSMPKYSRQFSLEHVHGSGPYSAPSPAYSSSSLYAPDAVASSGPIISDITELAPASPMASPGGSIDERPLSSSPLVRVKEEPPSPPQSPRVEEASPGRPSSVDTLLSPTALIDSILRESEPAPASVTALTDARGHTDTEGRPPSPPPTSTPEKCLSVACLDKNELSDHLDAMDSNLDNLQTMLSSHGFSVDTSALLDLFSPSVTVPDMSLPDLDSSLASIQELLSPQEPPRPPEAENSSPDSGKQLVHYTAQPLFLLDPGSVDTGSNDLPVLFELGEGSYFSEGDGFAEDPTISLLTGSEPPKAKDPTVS
Hypoxia-inducible factor 1-alpha (Homo sapiens), sequence (Q16665 whole entry, looked up, the tested form may be a part): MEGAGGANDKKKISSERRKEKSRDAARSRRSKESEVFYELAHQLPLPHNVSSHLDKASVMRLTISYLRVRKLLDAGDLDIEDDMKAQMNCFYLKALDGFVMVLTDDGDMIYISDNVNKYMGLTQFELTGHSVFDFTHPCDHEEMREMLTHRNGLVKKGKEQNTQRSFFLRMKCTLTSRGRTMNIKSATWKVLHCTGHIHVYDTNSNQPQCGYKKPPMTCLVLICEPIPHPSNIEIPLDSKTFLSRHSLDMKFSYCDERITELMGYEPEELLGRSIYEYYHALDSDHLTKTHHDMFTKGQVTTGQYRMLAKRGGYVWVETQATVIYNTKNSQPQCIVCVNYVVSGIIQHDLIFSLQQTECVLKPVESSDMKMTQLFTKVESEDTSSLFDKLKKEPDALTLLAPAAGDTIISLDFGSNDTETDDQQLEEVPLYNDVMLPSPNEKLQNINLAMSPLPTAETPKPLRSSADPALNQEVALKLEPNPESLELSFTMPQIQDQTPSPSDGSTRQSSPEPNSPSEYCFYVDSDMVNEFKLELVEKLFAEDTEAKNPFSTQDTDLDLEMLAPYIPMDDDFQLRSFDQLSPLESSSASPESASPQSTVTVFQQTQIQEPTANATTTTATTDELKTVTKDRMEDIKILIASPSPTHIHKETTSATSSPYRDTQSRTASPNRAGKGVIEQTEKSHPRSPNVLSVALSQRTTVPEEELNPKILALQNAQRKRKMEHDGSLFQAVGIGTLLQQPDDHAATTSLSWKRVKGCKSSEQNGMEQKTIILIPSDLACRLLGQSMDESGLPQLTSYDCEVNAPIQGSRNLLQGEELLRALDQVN
Hepatocyte nuclear factor 6 (Homo sapiens), sequence (Q9UBC0 whole entry, looked up, the tested form may be a part): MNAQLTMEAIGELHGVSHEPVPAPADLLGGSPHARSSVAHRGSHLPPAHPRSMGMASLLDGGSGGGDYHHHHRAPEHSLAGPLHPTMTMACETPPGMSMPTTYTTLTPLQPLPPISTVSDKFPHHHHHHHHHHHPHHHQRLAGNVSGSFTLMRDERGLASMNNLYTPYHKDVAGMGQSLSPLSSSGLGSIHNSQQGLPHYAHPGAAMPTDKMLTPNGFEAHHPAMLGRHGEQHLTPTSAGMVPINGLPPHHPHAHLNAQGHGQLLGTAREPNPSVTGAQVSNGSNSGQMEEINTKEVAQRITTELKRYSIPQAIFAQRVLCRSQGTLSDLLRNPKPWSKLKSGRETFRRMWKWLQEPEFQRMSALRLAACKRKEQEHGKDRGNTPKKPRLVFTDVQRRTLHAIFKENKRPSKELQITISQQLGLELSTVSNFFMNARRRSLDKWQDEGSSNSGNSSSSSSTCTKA
Bile acid receptor (Homo sapiens), sequence (Q96RI1 whole entry, looked up): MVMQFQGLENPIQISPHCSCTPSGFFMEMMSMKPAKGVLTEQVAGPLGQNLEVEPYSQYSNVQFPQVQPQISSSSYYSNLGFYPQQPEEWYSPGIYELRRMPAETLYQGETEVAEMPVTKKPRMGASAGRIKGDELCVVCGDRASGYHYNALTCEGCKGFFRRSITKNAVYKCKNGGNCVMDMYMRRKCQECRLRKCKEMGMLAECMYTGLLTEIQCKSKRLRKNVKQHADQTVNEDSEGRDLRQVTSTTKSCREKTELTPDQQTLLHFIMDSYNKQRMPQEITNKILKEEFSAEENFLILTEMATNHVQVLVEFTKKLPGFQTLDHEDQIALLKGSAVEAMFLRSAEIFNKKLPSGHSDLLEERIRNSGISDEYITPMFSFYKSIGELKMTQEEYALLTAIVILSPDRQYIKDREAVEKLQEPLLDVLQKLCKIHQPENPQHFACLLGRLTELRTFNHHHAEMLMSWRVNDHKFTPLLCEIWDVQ
Hepatocyte nuclear factor 3-beta (Homo sapiens), sequence (Q9Y261 whole entry, looked up): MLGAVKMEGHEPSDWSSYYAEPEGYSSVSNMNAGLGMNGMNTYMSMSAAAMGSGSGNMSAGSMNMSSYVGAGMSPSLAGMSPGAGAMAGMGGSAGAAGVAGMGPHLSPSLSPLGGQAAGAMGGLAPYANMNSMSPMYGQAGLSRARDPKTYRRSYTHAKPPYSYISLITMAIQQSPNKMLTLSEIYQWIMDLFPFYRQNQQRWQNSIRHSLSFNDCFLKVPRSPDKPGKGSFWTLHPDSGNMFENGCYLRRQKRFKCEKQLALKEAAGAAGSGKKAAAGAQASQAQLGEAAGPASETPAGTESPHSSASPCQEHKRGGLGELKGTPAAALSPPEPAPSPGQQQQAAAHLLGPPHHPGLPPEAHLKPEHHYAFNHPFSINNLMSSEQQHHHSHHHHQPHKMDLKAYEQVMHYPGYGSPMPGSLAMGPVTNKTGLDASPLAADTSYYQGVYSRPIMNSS

Nc1ccc(Cl)cc1N
active: [3] 28.2 µM | [15] 27.6 µM | [18] 22.9 µM
not listed: [19]
inactive: all other assays above

CC(C)(OOC(C)(C)c1ccccc1)c1ccccc1
active: [3] 61.9 µM | [5] 100 µM | [9] 59.1 µM | [11] 78.3 µM | [12] 100 µM | [16] 100 µM | [18] 64 µM
not listed: [19]
inactive: all other assays above

CN(C)C(=O)Nc1ccc(Cl)cc1
not listed: [19]
inactive: all other assays above

c1ccc(NNc2ccccc2)cc1
not listed: [19]
inactive: all other assays above

O=C1CCCO1
not listed: [19]
inactive: all other assays above

Cc1cccc(N)c1N
active: [3] 106 µM | [5] 77.1 µM | [15] 2.66 µM | [18] 106 µM
inactive: all other assays above

CCC(C)c1ccc(O)cc1 (configuration not stated)
active: [18] 82.1 µM
not listed: [19]
inactive: all other assays above
